These results are taken from ChEMBL document CHEMBL3988442, “University of Dundee, Small-Polar-MMV Screening Library” (2021).

Structures are written as SMILES. For some assays here: Entries with a potency or affinity are not part of this list.

Set-up in all cases: scale not given: direction of the effect not stated beside the values
The target in assay [1] is Protein translocase subunit SecA (Escherichia coli (strain K12)) (UniProt P10408). As to the kind of experiment: Assay to Identify E. coli SecA ATPase Inhibitors. Conditions: 30 µM. It is filed as functional.
For assay [2], the target named is T1, Ubiquitin-activating enzyme e1, putative (Leishmania donovani (strain BPK282A1)) (UniProt E9BSI1).
T1 sequence (whole entry): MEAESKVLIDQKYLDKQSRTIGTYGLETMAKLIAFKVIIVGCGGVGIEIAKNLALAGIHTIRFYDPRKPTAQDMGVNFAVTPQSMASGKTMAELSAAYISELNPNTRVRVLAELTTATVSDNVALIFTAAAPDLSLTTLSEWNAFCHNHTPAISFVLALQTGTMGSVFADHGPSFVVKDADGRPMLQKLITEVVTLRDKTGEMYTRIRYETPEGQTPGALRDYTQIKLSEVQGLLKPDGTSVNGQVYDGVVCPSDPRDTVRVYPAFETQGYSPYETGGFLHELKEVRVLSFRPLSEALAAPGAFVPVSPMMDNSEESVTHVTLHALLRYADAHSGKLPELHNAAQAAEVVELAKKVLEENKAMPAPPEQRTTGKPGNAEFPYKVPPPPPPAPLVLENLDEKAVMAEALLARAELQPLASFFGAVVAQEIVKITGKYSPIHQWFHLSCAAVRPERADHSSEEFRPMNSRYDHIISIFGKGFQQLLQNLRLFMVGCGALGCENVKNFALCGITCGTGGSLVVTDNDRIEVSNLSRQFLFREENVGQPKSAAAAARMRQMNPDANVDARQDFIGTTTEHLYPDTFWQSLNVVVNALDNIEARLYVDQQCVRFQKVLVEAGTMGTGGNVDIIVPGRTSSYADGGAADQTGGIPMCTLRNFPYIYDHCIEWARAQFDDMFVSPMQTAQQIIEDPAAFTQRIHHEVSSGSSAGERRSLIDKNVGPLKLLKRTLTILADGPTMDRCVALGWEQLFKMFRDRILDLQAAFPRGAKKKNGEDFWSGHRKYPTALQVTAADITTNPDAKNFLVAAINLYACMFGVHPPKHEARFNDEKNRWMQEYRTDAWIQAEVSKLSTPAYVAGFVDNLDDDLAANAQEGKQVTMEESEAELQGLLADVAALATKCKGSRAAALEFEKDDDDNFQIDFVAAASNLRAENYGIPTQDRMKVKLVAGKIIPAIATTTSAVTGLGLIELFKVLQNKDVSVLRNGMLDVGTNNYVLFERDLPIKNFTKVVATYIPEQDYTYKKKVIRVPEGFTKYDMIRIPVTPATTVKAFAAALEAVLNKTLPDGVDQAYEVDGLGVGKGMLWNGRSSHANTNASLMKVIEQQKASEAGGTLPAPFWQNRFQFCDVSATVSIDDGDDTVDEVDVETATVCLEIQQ
As to the kind of experiment: Leishmania donovani Ubiquitin Activating Enzyme (LdE1). The class given is functional. Conditions: 30 µM.

For assay [3], the target named is AMP-activated protein kinase, AMPK (Homo sapiens) (UniProt P54646+O43741+P54619+Q9UGJ0+Q9Y478+Q13131+Q9UGI9). As to the kind of experiment: AMP-dependent Kinase enzyme assay. An in vitro enzyme assay that detects ADP turnover that is directly proportional to AMPK activity. This uses naive AMPK that is activated during the assay with MK-8722. The class given is functional. The settings on record: 30 µM.

The target of assay [4] is Sialic acid-binding Ig-like lectin 9 (Homo sapiens) (UniProt Q9Y336). In words: Hs-Siglec9 ALPHAscreen SOP 20170721. Conditions: 10 µM. (In general: In Alpha technology, singlet oxygen from a donor bead excites a nearby acceptor bead.)
Another assay concerns Trypanosoma cruzi. As to the kind of experiment: Trypanosoma cruzi phosphomannomutase and mannose-1-phosphate guanylyltransferase assay. The class given is functional. Conditions: 10 µM.
Assay [5] deals with T2, Arginase-2, mitochondrial (Homo sapiens) (UniProt P78540).
T2 sequence (whole entry): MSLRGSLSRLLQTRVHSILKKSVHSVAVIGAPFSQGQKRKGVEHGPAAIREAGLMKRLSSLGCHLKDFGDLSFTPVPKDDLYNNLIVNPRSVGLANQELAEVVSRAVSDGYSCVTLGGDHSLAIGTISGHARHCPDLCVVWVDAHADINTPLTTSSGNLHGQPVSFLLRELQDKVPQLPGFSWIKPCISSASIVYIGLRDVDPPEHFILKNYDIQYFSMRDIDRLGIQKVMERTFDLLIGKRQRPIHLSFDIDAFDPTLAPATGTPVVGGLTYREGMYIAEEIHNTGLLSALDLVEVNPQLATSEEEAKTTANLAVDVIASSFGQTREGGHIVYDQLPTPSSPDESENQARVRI
As to the kind of experiment: in vitro enzyme assay to detect the production of urea directly proportional to the activity of Arginase II. Also: in the data most compounds retested in dose-response had high values. The class given is functional. Conditions: 33.3 µM.

The target in assay [6] is T3, Proteasome subunit beta (Trypanosoma cruzi) (UniProt O96673).
T3 sequence (whole entry): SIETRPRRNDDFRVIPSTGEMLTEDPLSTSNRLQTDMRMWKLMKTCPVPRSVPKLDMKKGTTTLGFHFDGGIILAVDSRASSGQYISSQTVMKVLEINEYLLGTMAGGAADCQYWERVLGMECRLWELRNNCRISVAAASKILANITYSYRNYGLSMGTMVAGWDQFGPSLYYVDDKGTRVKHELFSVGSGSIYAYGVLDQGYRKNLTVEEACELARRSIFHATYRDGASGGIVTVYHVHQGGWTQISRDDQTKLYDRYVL
As to the kind of experiment: Trypanosoma cruzi proteasome chymotrypsin-like activity (TcProtChymo) assay. Also: in the data most compounds retested in dose-response had high values. It is filed as functional. Conditions: 9.37 µM.

The species named for the next assay is Homo sapiens. In words: To identify inhibition of the IFN signalling (Jak-Stat) pathway via expression of an eGFP reporter gene under the control of an IFN-stimulated response element (ISRE) containing MxA promoter. It is filed as functional. The settings on record: 30 µM. For orientation: In a reporter assay the amount or activity of a reporter protein is the signal.

The target in assay [7] is T4, Tyrosyl-tRNA synthetase, putative (Trypanosoma cruzi (strain CL Brener)) (UniProt Q4DSP6).
T4 sequence (whole entry): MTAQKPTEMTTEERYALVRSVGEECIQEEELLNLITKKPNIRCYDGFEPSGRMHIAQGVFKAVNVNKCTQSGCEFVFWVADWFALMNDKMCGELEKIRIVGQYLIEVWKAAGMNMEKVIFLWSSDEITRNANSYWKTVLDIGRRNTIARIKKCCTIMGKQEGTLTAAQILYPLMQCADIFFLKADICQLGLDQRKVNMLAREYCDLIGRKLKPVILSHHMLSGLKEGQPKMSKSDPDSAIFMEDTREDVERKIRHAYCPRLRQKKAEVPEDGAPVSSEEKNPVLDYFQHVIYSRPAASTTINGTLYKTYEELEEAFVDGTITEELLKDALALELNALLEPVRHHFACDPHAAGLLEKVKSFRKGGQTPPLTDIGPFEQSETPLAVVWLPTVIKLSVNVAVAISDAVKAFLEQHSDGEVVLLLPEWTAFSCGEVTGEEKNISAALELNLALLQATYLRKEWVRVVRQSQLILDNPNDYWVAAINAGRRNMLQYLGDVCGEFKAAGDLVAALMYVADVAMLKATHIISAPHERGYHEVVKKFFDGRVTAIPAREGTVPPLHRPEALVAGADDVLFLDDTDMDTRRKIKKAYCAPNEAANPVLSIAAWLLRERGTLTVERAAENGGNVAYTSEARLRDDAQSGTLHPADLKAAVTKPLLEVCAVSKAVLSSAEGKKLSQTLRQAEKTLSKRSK
As to the kind of experiment: Trypanosoma cruzi tyrosyl tRNA synthetase (TcYRS) _High Tyrosine SOP. Also: in the data most compounds retested in dose-response had high values. Conditions: 30 µM. It is filed as functional.

Assay [8] deals with T4, Tyrosyl-tRNA synthetase, putative (Trypanosoma cruzi (strain CL Brener)). As to the kind of experiment: Trypanosoma cruzi tyrosyl tRNA synthetase (TcYRS) SOP. The class given is functional. Conditions: 30 µM.
Assay [9] deals with Chromo domain-containing protein 1 (Saccharomyces cerevisiae (strain ATCC 204508 / S288c) (Baker's yeast)) (UniProt P32657). As to the kind of experiment: ScCHD-1 Enzyme Inhibition Assay. Also: in the data most compounds retested in dose-response had high values. It is filed as functional. The settings on record: 30 µM.
Chromo domain-containing protein 1 (Saccharomyces cerevisiae (strain ATCC 204508 / S288c) (Baker's yeast)), sequence (P32657 whole entry, the tested form may be a part): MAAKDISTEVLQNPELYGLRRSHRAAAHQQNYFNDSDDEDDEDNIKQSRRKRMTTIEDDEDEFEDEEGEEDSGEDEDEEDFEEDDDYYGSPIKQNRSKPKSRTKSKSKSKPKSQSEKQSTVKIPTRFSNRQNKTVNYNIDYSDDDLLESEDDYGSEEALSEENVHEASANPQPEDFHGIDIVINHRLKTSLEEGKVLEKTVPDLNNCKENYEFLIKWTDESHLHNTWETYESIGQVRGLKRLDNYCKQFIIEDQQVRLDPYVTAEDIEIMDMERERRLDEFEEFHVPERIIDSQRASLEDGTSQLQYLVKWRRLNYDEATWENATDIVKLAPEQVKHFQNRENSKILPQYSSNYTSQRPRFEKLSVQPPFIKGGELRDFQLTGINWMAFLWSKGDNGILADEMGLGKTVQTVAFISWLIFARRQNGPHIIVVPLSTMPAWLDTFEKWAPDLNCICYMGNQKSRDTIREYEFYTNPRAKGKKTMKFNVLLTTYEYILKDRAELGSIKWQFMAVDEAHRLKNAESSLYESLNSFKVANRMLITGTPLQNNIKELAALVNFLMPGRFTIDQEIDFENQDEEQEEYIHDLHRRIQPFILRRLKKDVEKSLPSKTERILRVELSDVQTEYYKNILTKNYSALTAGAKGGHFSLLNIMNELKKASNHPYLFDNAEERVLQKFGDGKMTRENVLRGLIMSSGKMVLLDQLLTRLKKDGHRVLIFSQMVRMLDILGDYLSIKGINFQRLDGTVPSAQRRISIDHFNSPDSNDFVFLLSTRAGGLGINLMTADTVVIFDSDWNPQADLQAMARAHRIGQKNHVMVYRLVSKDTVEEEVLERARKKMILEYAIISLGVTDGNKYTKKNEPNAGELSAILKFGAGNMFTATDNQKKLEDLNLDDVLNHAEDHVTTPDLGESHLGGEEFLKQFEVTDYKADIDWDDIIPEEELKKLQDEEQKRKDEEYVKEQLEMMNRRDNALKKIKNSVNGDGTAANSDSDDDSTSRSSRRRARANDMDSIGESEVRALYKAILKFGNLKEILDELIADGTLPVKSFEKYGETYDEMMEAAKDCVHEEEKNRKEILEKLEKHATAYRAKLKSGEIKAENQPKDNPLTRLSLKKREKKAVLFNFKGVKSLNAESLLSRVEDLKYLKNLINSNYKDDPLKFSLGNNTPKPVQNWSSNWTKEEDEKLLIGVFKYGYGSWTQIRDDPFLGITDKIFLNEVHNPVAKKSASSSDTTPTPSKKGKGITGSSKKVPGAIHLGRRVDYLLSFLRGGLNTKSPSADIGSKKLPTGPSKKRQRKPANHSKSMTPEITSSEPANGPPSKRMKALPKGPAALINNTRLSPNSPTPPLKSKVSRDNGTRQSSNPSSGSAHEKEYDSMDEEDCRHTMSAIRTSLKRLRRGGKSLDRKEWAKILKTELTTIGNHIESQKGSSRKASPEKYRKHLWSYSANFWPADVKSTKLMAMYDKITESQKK

Protein translocase subunit SecA (Escherichia coli (strain K12)), sequence (P10408 whole entry): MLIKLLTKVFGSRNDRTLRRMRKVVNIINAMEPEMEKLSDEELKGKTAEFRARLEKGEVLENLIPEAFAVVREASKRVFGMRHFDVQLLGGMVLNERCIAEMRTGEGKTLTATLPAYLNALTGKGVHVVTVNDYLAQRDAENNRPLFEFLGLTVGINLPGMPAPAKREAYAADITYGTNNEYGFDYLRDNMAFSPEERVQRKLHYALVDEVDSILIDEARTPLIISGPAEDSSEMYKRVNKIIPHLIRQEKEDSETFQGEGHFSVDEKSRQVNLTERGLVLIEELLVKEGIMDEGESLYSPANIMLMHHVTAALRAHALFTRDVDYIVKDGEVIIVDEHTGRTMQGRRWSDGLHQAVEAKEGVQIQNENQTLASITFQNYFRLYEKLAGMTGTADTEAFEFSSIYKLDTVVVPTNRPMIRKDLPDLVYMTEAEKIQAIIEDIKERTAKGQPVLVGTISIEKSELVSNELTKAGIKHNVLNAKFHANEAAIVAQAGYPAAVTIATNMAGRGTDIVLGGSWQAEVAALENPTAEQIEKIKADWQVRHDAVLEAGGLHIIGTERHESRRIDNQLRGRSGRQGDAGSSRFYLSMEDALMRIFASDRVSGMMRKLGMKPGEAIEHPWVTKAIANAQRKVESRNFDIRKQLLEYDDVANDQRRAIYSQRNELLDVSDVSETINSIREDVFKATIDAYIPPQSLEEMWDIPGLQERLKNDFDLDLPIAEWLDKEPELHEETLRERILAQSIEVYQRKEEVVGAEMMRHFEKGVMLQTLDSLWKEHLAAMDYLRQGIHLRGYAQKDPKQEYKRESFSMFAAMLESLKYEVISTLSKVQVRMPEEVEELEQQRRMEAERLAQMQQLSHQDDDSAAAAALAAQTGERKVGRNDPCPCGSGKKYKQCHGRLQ
Sialic acid-binding Ig-like lectin 9 (Homo sapiens), sequence (Q9Y336 whole entry): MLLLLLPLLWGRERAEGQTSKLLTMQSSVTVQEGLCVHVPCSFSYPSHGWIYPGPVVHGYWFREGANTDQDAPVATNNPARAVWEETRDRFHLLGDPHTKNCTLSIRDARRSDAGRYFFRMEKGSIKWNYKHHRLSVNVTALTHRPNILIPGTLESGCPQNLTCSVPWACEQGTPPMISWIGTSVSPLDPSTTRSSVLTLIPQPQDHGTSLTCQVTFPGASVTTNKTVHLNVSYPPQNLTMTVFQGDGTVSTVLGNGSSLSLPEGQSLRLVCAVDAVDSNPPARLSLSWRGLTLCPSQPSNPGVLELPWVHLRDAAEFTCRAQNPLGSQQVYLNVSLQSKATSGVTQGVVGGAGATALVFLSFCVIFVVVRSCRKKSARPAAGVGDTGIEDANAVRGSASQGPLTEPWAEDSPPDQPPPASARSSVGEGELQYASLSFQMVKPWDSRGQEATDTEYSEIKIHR

Take `Cc1cnc2c(S(=O)(=O)NCC3CCS(=O)(=O)C3)cccc2c1` (stereo not given): the Percent Effect in assay [1] is -3.39%; in [2] it was 21.1%; in [3], -0.0656%; in [4], -5%; with Trypanosoma cruzi it was 6.26%; in assay [5] it was 3.24%. The Percent Effect in [6] is 16.8%; in the assay listed under Homo sapiens, 7.48%; in [7] it was 7.39%; in [8] it was 23.5%; in assay [9] it was -10.9%.

Turning to `COc1ccc(CS(=O)(=O)CC(=O)NCC2CC2)cc1F`, the Percent Effect in [1] is -1.25%; in assay [2], 10.5%; in assay [3], 6.04%; in assay [4], -2.71%; in the assay with Trypanosoma cruzi, 1.66%; in assay [5] it was 5.92%. For the same compound, the Percent Effect was 15.6% in assay [6]; 8.09% in the assay listed under Homo sapiens; 6.38% in [7]; 18.2% in assay [8]; -4.08% in [9].

With `CN(C)c1ccc(C(=O)N2CCN(C(=O)N3CCCCC3)CC2)nn1`, the Percent Effect is -6.05% in [1]; 7.79% in assay [2]; 4.21% in [3]; 10.5% in assay [4]; 5.8% with Trypanosoma cruzi; -3.92% in assay [5]. The Percent Effect in assay [6] is 4.56%; in the assay listed under Homo sapiens it was 3.45%; in [7], 0%; in assay [8], 7.32%; in [9] it was -13.4%.

Take `CCc1ccc(NC(=O)c2cnc(N3CCN(C)CC3)nc2C)cc1`: the Percent Effect in [1] is -3.08%; in [2], 20.8%; in [3] it was -8.09%; in [4], -20.9%; with Trypanosoma cruzi, 4.63%; in [5], -0.645%. Further, the Percent Effect in assay [6] is 8.01%; in the assay filed under Homo sapiens, 15.9%; in assay [7] it was 2.12%; in assay [8], 11.5%; in [9] it was -10.8%.

For the compound `Cc1scc(C(=O)N2CCC3(CCCN(C)C3=O)C2)c1-c1ccccc1` (stereo not given), the Percent Effect in [1] is -0.994%; in assay [2], 0%; in assay [3], 1.8%; in assay [4], -1.74%; with Trypanosoma cruzi, -3.09%; in [5], 1.91%. The Percent Effect in assay [6] was 7.41%; in the assay filed under Homo sapiens, -8.13%; in [7] it was -2.65%; in assay [8], 9.76%; in [9] it was -4.36%.

In the case of `Cc1nc(CN2CCn3cc(CNC(=O)C4CCC4)nc3C2)cs1`, the Percent Effect in [1] was -1.94%; in assay [2], 13.3%; in assay [3], -0.557%; in assay [4] it was 6.49%; with Trypanosoma cruzi, 4.63%; in [5], -45.3%. In addition, the Percent Effect in assay [6] was 24.1%; in the assay listed under Homo sapiens it was -2.13%; in assay [7], 9.38%; in [8], 27.5%; in assay [9], -8.63%.

As to `Cc1noc([C@@]23CCO[C@@H]2CCN(C(=O)c2sccc2C)C3)n1`, the Percent Effect in [1] is -3.07%; in assay [2], 5.33%; in assay [3], 2.33%; in assay [4] it was -2.88%; in the assay on Trypanosoma cruzi, 2.12%; in assay [5], -46.1%. Also, the Percent Effect worked out at 0.513% in assay [6]; 1.48% in the assay filed under Homo sapiens; 1.04% in assay [7]; 0% in assay [8]; 1.44% in [9].

For the compound `Cc1cc(NC(=O)CN2CCc3cnc(C)nc3C2)on1`, the Percent Effect in [1] is -3.81%; in assay [2] it was 5.26%; in assay [3] it was -27.9%; in [4] it was 2.68%; in the assay on Trypanosoma cruzi it was 7.75%; in assay [5], 1.8%. For the same compound, the Percent Effect in assay [6] was 9.39%; in the assay filed under Homo sapiens, -5.85%; in [7] it was 8.37%; in [8] it was 16.1%; in assay [9], -7.97%.

As for `O=C(c1cccc(Cl)c1)N1CC[C@H]2[C@H]1CCN2CC1CCOCC1`, the Percent Effect is -2.38% in [1]; 0% in assay [2]; 10.3% in assay [3]; 0.0847% in assay [4]; 0.197% in the assay on Trypanosoma cruzi; 1.17% in assay [5]. Also, the Percent Effect in [6] is 9.78%; in the assay filed under Homo sapiens, -5.51%; in [7] it was 4.25%; in [8], 3.85%; in assay [9], -5.25%.

Turning to `CC(=O)N1CCn2c(COCc3csc(C)n3)cnc2C1C` (stereo not given), the Percent Effect in assay [1] was -5.84%; in assay [2] it was 18.7%; in [3] it was -3.96%; in assay [4], 4.19%; with Trypanosoma cruzi, 4.05%; in [5], -55.7%. Moreover, the Percent Effect in assay [6] is 9.57%; in the assay filed under Homo sapiens, 7.41%; in assay [7] it was -10.4%; in assay [8], 15%; in assay [9] it was -9.91%.
